The text below walks through data of PubChem BioAssay (NCI).

Compounds without any hit were thinned out: in the full panel of roughly 83,000, 20% have a hit.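 Compound tested at a single concentration for 48 hours in 96-well plates; a percent growth value below 10 was scored as active.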 A number with no mark means an inactive call. Activity calls are given as the source filed them.

The assay has as its system MDA-MB-468 breast. Nature of the assay: NCI-60 one-dose screen, 48 h (100 = growth as untreated, 0 = no growth, -100 = all killed). The note with it: 10 µM unless noted.

`Nc1nc(N)c2c(ccc3c2ccn3Cc2cccc([N+](=O)[O-])c2)n1`: the growth is -84.7% (active). Regarding `O=C1c2ccccc2C(=O)C1c1ccc(Br)cc1`, the growth was 115%.

Turning to `c1ccc2c(Cc3csc4ccccc34)csc2c1`, the growth is 74%.

With `CCCCCCCC/C=C\CCCCCCCCOc1ccc(CC(=O)NCC[N+](C)(C)C)cc1`, the growth is 60.1%. Turning to `N=c1c2cc(-c3ccccc3)oc2ncn1/N=C/c1ccc(Br)cc1`, the growth was 68.3%. For the compound `N#C/C(=C\c1ccc(Cl)cc1)n1nnc2cc(F)c(F)cc21`, the growth was 3.5% (active). To `C=C1CCC2C3(C)COC(C)(C)OC3CCC2(C)C1C/C=C1/C(=O)OCC1OC(C)=O` (centres undefined) belongs 7.86% (active).

As for `COc1ccc(/C=N/NC(=O)c2cnn(CC(O)Cc3ccccc3)c2N)cc1OC1CCCC1` (centres undefined), the growth is 93.4%.

With `CCn1c2ccc(O)cc2c2c(C)c3c[n+](C)ccc3c(C)c21`, the growth is -31.2% (active).

As for `[Ag].[Ag].[NH-]S(=O)(=O)c1ccc(N=Nc2cc(N=Nc3ccc(S([NH-])(=O)=O)cc3)c3c(NC(=O)C(Cl)Cl)cccc3c2OC(=O)C(Cl)Cl)cc1.[c-]1nccs1.[c-]1nccs1`, the growth is 61.4%. Consider `O=C1CC(=O)N2CSCN(C(c3ccccc3)c3nc4ncncc4[nH]3)C2=N1` (centres undefined), for which the growth was 102%. To `O=C(/C=C/c1cccc(C(F)(F)F)c1)Nc1cccc(C(F)(F)F)c1` belongs 55.6%; to `COc1cc(-c2nc3cc(Cl)c(Cl)cc3[nH]2)ccc1OCC(=O)N=Nc1c(O)[nH]c2ccc([N+](=O)[O-])cc12`, 4.59% (active). For the compound `Cc1ccc(OCCOCCOCCOCCOCCOc2ccc(C)n(O)c2=S)c(=S)n1O`, the growth is -22.8% (active).
